Assay outcomes: PubChem, several laboratories
Cav3 T inh: inhibitors of human Cav3.2 T-type calcium channel. AID 449739. 4% of 100,000 active. B-score at 10 µM. Cav3.2-expressing cells, Fluo-4 calcium fluorescence FDSS; active compounds read low. O95180;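 active means single-dose well whose peak fluorescence ratio is a statistical outlier from its plate by either plate-standardised score or position-corrected B-score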
Target sequence (O95180 whole entry, looked up): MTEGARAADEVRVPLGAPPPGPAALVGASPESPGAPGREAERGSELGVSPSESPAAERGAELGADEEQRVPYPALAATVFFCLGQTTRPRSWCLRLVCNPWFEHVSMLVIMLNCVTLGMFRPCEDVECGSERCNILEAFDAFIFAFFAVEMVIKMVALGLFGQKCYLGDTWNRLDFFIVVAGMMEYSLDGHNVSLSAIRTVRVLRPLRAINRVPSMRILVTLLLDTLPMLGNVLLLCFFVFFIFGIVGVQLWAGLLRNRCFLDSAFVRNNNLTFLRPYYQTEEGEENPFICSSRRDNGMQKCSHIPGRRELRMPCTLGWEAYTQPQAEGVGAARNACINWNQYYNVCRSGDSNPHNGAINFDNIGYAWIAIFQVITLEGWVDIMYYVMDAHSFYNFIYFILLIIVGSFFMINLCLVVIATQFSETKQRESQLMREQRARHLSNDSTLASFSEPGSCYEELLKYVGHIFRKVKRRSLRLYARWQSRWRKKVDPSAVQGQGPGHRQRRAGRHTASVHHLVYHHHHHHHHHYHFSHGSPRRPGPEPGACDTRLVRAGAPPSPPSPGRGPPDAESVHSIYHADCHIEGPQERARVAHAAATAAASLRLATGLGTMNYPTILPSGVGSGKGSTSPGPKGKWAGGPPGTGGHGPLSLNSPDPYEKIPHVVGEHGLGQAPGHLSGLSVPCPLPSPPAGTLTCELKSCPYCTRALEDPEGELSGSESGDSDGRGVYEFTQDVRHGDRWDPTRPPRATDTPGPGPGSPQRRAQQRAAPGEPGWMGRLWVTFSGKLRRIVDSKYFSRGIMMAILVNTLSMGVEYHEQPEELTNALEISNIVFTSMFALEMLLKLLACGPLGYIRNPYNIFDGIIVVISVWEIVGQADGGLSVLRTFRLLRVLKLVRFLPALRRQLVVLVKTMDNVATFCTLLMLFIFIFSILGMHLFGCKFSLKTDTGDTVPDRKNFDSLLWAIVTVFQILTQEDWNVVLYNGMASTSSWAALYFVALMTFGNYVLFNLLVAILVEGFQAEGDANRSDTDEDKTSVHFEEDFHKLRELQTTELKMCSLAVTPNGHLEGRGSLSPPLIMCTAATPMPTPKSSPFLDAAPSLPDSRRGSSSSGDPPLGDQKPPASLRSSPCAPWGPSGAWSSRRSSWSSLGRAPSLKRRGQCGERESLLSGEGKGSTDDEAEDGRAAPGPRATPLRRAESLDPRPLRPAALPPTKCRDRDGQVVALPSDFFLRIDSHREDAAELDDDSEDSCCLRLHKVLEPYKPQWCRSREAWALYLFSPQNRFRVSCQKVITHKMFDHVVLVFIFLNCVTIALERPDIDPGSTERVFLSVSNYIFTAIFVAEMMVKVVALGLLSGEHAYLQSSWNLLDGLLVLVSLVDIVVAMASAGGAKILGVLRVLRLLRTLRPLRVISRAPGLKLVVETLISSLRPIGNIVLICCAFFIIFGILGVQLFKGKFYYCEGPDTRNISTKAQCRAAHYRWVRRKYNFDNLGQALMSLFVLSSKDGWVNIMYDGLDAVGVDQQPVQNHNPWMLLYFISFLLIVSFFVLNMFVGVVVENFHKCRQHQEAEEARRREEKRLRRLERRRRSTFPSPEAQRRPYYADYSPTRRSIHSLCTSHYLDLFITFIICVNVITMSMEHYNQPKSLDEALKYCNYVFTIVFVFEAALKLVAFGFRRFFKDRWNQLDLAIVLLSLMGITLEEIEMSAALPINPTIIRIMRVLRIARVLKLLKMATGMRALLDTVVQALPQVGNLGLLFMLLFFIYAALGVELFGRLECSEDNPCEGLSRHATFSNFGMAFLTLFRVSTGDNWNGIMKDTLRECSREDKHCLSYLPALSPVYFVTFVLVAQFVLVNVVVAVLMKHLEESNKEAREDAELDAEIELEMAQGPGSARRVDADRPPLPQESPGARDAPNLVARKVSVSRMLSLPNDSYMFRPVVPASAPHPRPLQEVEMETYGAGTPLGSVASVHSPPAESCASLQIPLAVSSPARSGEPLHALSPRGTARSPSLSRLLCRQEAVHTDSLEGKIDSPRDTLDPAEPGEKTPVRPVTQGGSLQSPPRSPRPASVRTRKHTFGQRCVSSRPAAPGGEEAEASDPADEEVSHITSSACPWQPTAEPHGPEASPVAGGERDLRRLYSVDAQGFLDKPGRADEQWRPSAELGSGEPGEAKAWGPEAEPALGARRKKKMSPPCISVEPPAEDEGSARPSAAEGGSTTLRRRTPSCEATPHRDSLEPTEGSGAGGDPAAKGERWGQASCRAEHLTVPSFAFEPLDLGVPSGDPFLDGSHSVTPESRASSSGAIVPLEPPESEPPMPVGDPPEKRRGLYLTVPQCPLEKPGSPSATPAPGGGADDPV
D1 allo mod: allosteric modulators of human D1 dopamine receptor | P21728 | HEK293 D1, CRE-luciferase, dopamine EC30 potentiation; actives deviate in either direction | B-score at 10 µM | 5.9% of 58,000 active | AID 641;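 active means luminescence count or its row- and column-corrected plate score outside the 99.7% band of the plate's sample wells, on either side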
PLAP activator: activators of human placental alkaline phosphatase; P05187; purified PLAP enzyme, luminescent substrate read-out; active compounds read high; activation fold at 20 µM; 1.2% of 96,000 active; AID 696; in the data active means activation fold above about 2
PostGolgi ctrl: yeast control strain growth, post-Golgi counter-screen; efflux-deficient yeast background strain, growth absorbance A615, 16 h; inhibition, % at 10 µM; 5% of 98,000 active
DAT uptake mod: changed human dopamine transporter uptake under cocaine IC80; LLC-PK1 hDAT cells, [14C]-dopamine uptake with cocaine IC80; actives deviate in either direction; B-score at 10 µM; 1.3% of 110,000 active;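 active means Z score or B-score, a plate-position-corrected score, falls beyond the plate's 99.7% confidence bounds, in either direction; inactive means both scores lie inside the 99.7% bounds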;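 further: scored against the spread of the other compound wells on the same plate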
PostGolgi yeast: growth inhibition of a yeast mutant, post-Golgi transport screen; post-Golgi transport phenotypic cell assay; inhibition, % at 10 µM; 0.9% of 98,000 active; AID 739;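 further: yeast cells grown in 1536-well plates; yeast grown about 18 h at 30C before absorbance read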
Active calls of the source: *; · = no result shown. In the library only some 12% were active in any assay of this set; here they are far more common. Unless noted, no stated cut-off is given here; in the data, active means inhibition above about 30%; inactive means the rest.

SMILES	Cav3 T inh	D1 allo mod	PLAP activator	PostGolgi ctrl	DAT uptake mod	PostGolgi yeast
CCC(C)n1cnc2c(c1=O)c1nc3ccccc3nc1n2Cc1ccc(OC)cc1 (stereo not drawn)	-2.1	·	1.1	36*	1.6	-5
Cc1onc(-c2c(F)cccc2Cl)c1C(=O)NC1CCSC1=O (stereo not drawn)	-0.048	·	2.1*	-2	0.038	-2
CC(C)CCNC(=O)NC(=O)CSc1nnc(COc2ccccc2Cl)o1	-4.8*	2.5	0.8	26	-0.98	-1
O=C(c1cc2ccccc2o1)c1cccs1	-2.2	1.5	0.8	31*	-0.68	-2
O=C(O)c1cc(Cl)ccc1NC(=O)C1CCCO1 (stereo not drawn)	0.084	-0.73	1.1	6	0.0019	12
CCOC(=O)c1cc(C#N)c(Oc2ccc(F)cc2)nc1-c1ccccc1	-1.4	·	1.5	37*	0.41	6
O=C(Nc1cccc(F)c1)NC1CCCCC1	0.57	-0.8	1.2	21	-0.88	-6
CC1CCC2(CC1)NC(=O)N(CC(=O)NC(=O)NC1CCCC1)C2=O (stereo not drawn)	0.024	0.49	1.3	1	0.43	-10
COc1ccc2c(c1OC)C(=O)N1N=C(c3ccc(O)cc3)CC21 (stereo not drawn)	0.1	·	1.1	12	-0.1	-5
O=[N+]([O-])c1ccc(Sc2nc3ccccc3o2)c([N+](=O)[O-])c1	1.8	·	1	91*	-0.12	5
O=C1C2C3C=CC(C3=C(c3ccccc3)c3ccccc3)C2C(=O)N1CCO (stereo not drawn)	-1	·	1.7	6	0.19	5
Nc1ncnc2nc(SCc3ccc(Cl)cc3Cl)[nH]c12	·	·	2.3*	18	·	-5
CCOC(=O)CN1C(=O)Nc2ccc(Br)cc2C1c1ccccc1 (stereo not drawn)	-2.2	·	1.2	13	-0.024	9
CSc1cccc(NC(=O)CN(c2ccccc2)S(=O)(=O)N(C)C)c1	-2.9	·	1	29	-0.31	-18
Cn1c(N/N=C/c2cccs2)cc(=O)n(C)c1=O	·	·	0.9	35*	·	1
CCOc1ccc(CCNC(=O)CN2CCN(Cc3ccccc3C)C2=O)cc1OCC	0.046	0.7	1.5	1	-1.2	3
COc1ccc(/C=C/C(=O)NCC(=O)N/N=C/c2cc(Br)ccc2OC)cc1	-0.42	·	1	-7	-0.016	-3
O=C(NCc1ccco1)C(c1ccco1)N(C(=O)Cn1nnc2ccccc21)c1ccc2c(c1)CCC2 (stereo not drawn)	-4.3*	0.9	·	·	1.6	·
CCOC(=O)CN1C(=O)N[C@@H](c2ccccc2)C(C(=O)OC)=C1C	1.4	·	·	·	-1	·
O=C(CN(c1ccc(F)cc1)S(=O)(=O)c1ccc2c(c1)OCCO2)NCc1ccccn1	-0.02	-0.44	1.7	22	0.048	9
CC1CCCN(Cc2c(O)ccc3c(=O)c(-c4nc5ccccc5s4)c(N)oc23)C1 (stereo not drawn)	0.78	·	1.9	17	2.5*	3
COc1ccccc1-n1nnnc1SCC(=O)NC1CCCC1	-0.26	-0.041	0.9	42*	0.12	-2
CCCCOc1ccc(-c2c(C#N)c(N)nc(SCC(N)=O)c2C#N)cc1	·	0.73	1.4	13	-2.3*	1
C=CCn1c(=N)n(CC(O)COc2ccccc2OC)c2ccccc21 (stereo not drawn)	-0.025	-5.4*	0.9	4	-0.11	-17
COc1ccc2c(c1)CCc1c(C(=O)N3CCOCC3)noc1-2	0.84	-0.29	1.5	-1	-0.66	19
SMILES	Cav3 T inh	D1 allo mod	PLAP activator	PostGolgi ctrl	DAT uptake mod	PostGolgi yeast
COc1ccc(NC2=NCC(=O)N2Cc2cccs2)cc1	1.6	·	0.9	-2	-0.28	-5
COc1cccc(C(c2nnnn2Cc2ccccc2)N2CCN(C(=O)c3ccco3)CC2)c1OC (stereo not drawn)	-0.21	0.15	1.7	25	0.04	8
COc1cccc(NC(=O)c2nnn(CCc3ccccc3)c2N)c1	-2.6*	-0.73	·	7	-0.34	-6
CCC(C)NC(=O)COc1ccc(S(=O)(=O)N2CCOCC2)cc1 (stereo not drawn)	1.3	·	1.1	5	-1	-1
COC(=O)CN1CCN(C(c2ccccc2)c2ccccc2)CC1	1.3	0.48	1.3	5	0.37	2
O=C(O)CCCC(=O)Nc1ccc(Br)cc1	-1	·	0.9	1	0.57	0
Cc1ccc(N=C(NO)c2nonc2N)cc1	1.9	·	1.3	41*	1	-3
O=c1[nH]c(=S)ccn1C1OC(CO)C(O)C1O (stereo not drawn)	-1.7	·	·	·	-0.13	·
c1ccc(NCc2nc(-c3ccccc3)no2)cc1	-0.084	0.018	0.6	32*	-2.4	-13
CCn1c(Cc2c(C)[nH]c3ccccc23)n[nH]c1=S	-0.52	2.9	1	-2	1.6	7
Cc1ccc(N=Nc2c(N)[nH]n3c(=O)cc(-c4ccccc4)nc23)cc1	-7.5*	·	1.2	10	1.6*	20
CCOC(=O)c1cc(C(C)=O)n2ccccc12	0.79	·	1	13	1.5	4
Cc1cc(C)cc(OCC(=O)OCC(=O)c2c(N)n(C)c(=O)n(C)c2=O)c1	-0.21	·	0.9	1	0.48	4
O=C(O)c1ccccc1-c1nc2ccccc2c(=O)[nH]1	0.049	-0.088	0.9	3	0.099	0
O=C(CN(C(=O)C1CSC(=O)C1)c1ccccc1F)NCc1ccc2c(c1)OCO2 (stereo not drawn)	-3.8*	0.27	1.4	7	0.085	-6
CCN(CC(=O)Nc1ccccc1Br)Cc1nc2ccccc2c(=O)[nH]1	0.5	·	2.3*	4	-0.34	1
Cc1cc(C)c2c(=O)[nH]c(SCC(=O)N(C)C)nc2n1	0.31	·	0.9	17	-0.44	36*
Cc1noc(C)c1COC(=O)c1ccc2c(c1)OCO2	0.36	·	0.8	43*	-1.2	-6
Cc1cc(Nc2cc(Cl)nc(Sc3ccc(NC(=O)C4CC4)cc3)n2)n[nH]1	0.33	·	·	·	-2.6*	·
CCOC(=O)c1[nH]c2cc(OC)c(OC)cc2c1NC(=O)c1ccc2c(c1)OCO2	0.07	·	1.1	4	0.33	18
Cc1ccc(OCC(=O)N/N=C/c2ccc([N+](=O)[O-])o2)cc1	-1.1	·	0.8	21	-0.18	5
Cn1c(SCC2CCCCC2)nnc1-c1ccncc1	·	0.35	1.1	1	-7.9*	2
O=C(Nc1cccc2c1[nH]c1ccccc12)C(F)(F)F	-0.83	·	·	·	-0.54	·
C=CCSC1=C(C#N)C(c2ccc(C(C)C)cc2)CC(=O)N1 (stereo not drawn)	-3.5*	0.75	1.2	38*	1.3	-2
Cc1cc(NC(=O)CSc2nnc(-c3ccco3)n2Cc2ccccc2)no1	1.7	·	·	·	0.1	·
CCN(CC)c1nc(N)nc(N(c2ccccc2)c2ccccc2)n1	0.57	·	1	53*	-0.76	-8
COCC(=O)Nc1cccc2ccccc12	0.11	-0.082	1	6	0.14	4
